Our source for the growth inhibition values is PubChem BioAssay (NCI).

Structures are written as SMILES. “And” between values parts separate entries of the source, which are not always exact repeats. Equal entries are not always repeated. The panel holds about 79,000 compounds, 15% with a hit somewhere; the sample as a whole holds those more often. A number with no mark means an inactive call. The source made the active and inactive calls. Cut-off read from the data, not from the text of the source: active = growth inhibition above about 70%; inactive = the rest.

The nature of assay [1]: NCI Yeast Anticancer Drug Screen. Data for the mec2-1 strain (AID 157). Conditions: S. cerevisiae mec2-1 strain, stronger effect = higher value. Summed up:
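Vehicle-treated cultures served as reference for growth inhibition of compound-exposed mec2-1 yeast.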

Assay [2] is described as follows: NCI Yeast Anticancer Drug Screen. Data for the sgs1 mgt1 strain (AID 161).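 Note: 0% = growth of cultures given vehicle only.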 Conditions: S. cerevisiae sgs1 mgt1 strain, stronger effect = higher value. In a few lines: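 Genetically altered yeast, compound exposure, growth inhibition relative to vehicle.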
A short description of assay [3]: NCI Yeast Anticancer Drug Screen. Data for the cln2 rad14 strain (AID 165).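 Note: 0% = growth equal to vehicle treated cultures.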 Conditions: S. cerevisiae cln2 rad14 strain, stronger effect = higher value. Summed up:
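Each compound was tested on cln2 rad14 yeast. Inhibition of growth was calculated against vehicle-exposed controls.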

The nature of assay [4]: NCI Yeast Anticancer Drug Screen. Data for the bub3 strain (AID 167). Conditions: S. cerevisiae bub3 mutant strain, stronger effect = higher value. Summed up: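 Part of a panel of yeast mutants defective in DNA damage repair or cell cycle regulation. Each strain is grown with compound, and inhibition is calculated relative to solvent-treated cultures.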
Assay [5] in a line: NCI Yeast Anticancer Drug Screen. Data for the mlh1 rad18 strain (AID 175). Conditions: S. cerevisiae mlh1 rad18 strain growth inhibition, stronger effect = higher value. In a few lines:
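Vehicle-treated cultures served as the reference for growth inhibition in a yeast strain carrying DNA damage repair alterations exposed to each compound.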

The nature of assay [6]: NCI Yeast Anticancer Drug Screen. Data for the rad50 strain (AID 155).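 Note: 0% = growth of vehicle-only cultures of the same strain.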 Conditions: S. cerevisiae rad50 strain growth inhibition; at 50.0 µM; stronger effect = higher value. Summed up: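 Cells are treated with compound, grown, and their growth is then scored against vehicle-only cultures of the same repair-deficient yeast strain.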
Where [7] appears, read: at 5.0 µM (retest, dose inferred, filed as 0.5).
Setting [8] is: at 50.0 µM (retest, dose inferred, filed as 5.0).

Consider `O=P(O)(Oc1ccccc1)Oc1ccccc1.[Ag]`, for which the growth inhibition in assay [1] (setting [7]) was 37%; in assay [1] (setting [8]), 87% (active); in assay [1] (at 50.0 µM), 94% (active); in assay [2] (setting [7]) it was 99% (active); in assay [2] (setting [8]), 98% (active); in assay [2] (at 50.0 µM), 94% (active). Besides, the growth inhibition in assay [3] (setting [7]) was 70% (active); in assay [3] (setting [8]), 99% (active); in assay [3] (at 50.0 µM), 93% (active); in assay [4] (setting [7]) it was 100% (active); in assay [4] (setting [8]), 99% (active); in assay [4] (at 50.0 µM), 92.8% (active). The growth inhibition is 37% in assay [5] (setting [7]), 86% (active) in assay [5] (setting [8]) and 92.3% (active) in assay [5] (at 50.0 µM).

Turning to `O=C(Nc1ccc(N(CCCl)CCCl)cc1)Oc1ccc(C(=O)O)cc1`, the growth inhibition in assay [6] was 6.75%; in assay [1] (at 50.0 µM) it was 6%; in assay [3] (at 50.0 µM), 9.3%; in assay [4] (at 50.0 µM), 15.2%; in assay [5] (at 50.0 µM) it was 20.5%.

In the case of `CCOC(=O)C(C)Br` (stereo not drawn), the growth inhibition in assay [6] was 15%; in assay [2] (at 50.0 µM) it was 28.3%; in assay [3] (at 50.0 µM), -24.7%; in assay [4] (at 50.0 µM) it was 44.6%; in assay [5] (at 50.0 µM) it was -8.2%.

Take `O=C(O)c1cccc2cccc(C(=O)O)c12.[Hg]`: the growth inhibition was 100% (active) in assay [1] (setting [7]); 100% (active) in assay [1] (setting [8]); 99.5% (active) in assay [1] (at 50.0 µM); 100% (active) in assay [2] (setting [7]); 99% (active) in assay [2] (setting [8]); 99.7% (active) in assay [2] (at 50.0 µM). Further, the growth inhibition in assay [3] (setting [7]) was 99% (active); in assay [3] (setting [8]), 99% (active); in assay [3] (at 50.0 µM), 98.5% (active); in assay [4] (setting [7]), 99% (active); in assay [4] (setting [8]), 99% (active); in assay [4] (at 50.0 µM), 99.2% (active). The values for the growth inhibition in assay [5] (setting [7]), in assay [5] (setting [8]) and in assay [5] (at 50.0 µM) were 99% (active), 99% (active) and 99.6% (active), respectively.

Turning to `NC(CCP(=O)(O)O)C(=O)O` (stereo not drawn), the growth inhibition is 1.1% and -34.8% in assay [6]; -5.6% and -33.7% in assay [2] (at 50.0 µM); -3.25% and 6.1% in assay [3] (at 50.0 µM); 7.7% and -23.5% in assay [4] (at 50.0 µM); -5.75% and -18.1% in assay [5] (at 50.0 µM).

`C[CH2][Sn]([O][Sn]([Cl])([CH2]C)[c]1ccccc1)[c]1ccccc1` (stereo not drawn): the growth inhibition was 18% in assay [1] (setting [7]); 98% (active) in assay [1] (setting [8]); 73.2% (active) in assay [1] (at 50.0 µM); -9% in assay [2] (setting [7]); 96% (active) in assay [2] (setting [8]); 80.9% (active) in assay [2] (at 50.0 µM). In addition, the growth inhibition is 28% in assay [3] (setting [7]); 96% (active) in assay [3] (setting [8]); 81.9% (active) in assay [3] (at 50.0 µM); 9% in assay [4] (setting [7]); 97% (active) in assay [4] (setting [8]); 78.1% (active) in assay [4] (at 50.0 µM). For the same compound, the values for the growth inhibition in assay [5] (setting [7]), in assay [5] (setting [8]) and in assay [5] (at 50.0 µM) were 17%, 98% (active) and 87% (active), respectively.

Take `O=NN1CCOCC1`: the growth inhibition in assay [6] was -36.5%; in assay [1] (at 50.0 µM), 11.1%; in assay [3] (at 50.0 µM), -15.7%; in assay [4] (at 50.0 µM) it was -1.6%; in assay [5] (at 50.0 µM) it was 31.1%.

Regarding `c1cc[c]([Sn]([c]2ccccc2)[c]2ccccc2)cc1.c1cc[c]([Sn]([c]2ccccc2)[c]2ccccc2)cc1`, the growth inhibition in assay [1] (setting [7]) was 51%; in assay [3] (setting [7]), 9%; in assay [4] (setting [7]) it was 54%.

Turning to `CC(=O)O[C@H]1C(=O)O[C@@H]2C[C@H]3C(C)=CC(=O)[C@@H](O)[C@]3(C)[C@H]3[C@@]4(O)OC[C@]32[C@@H]1[C@@H](C)[C@H]4O`, the growth inhibition in assay [1] (setting [7]) was 31%; in assay [1] (setting [8]), 78% (active); in assay [1] (at 50.0 µM), 51.2%; in assay [2] (setting [7]), 17%; in assay [2] (setting [8]), 82% (active); in assay [2] (at 50.0 µM), 59.6%. Also, the growth inhibition was 36% in assay [3] (setting [7]); 90% (active) in assay [3] (setting [8]); 74.2% (active) in assay [3] (at 50.0 µM); 1% in assay [4] (setting [7]); 74% (active) in assay [4] (setting [8]); 60.4% in assay [4] (at 50.0 µM). Besides, the growth inhibition in assay [5] (setting [7]) is 20%; in assay [5] (setting [8]), 93% (active); in assay [5] (at 50.0 µM), 83.9% (active).

Take `O.[Co].[NH2-].[NH2-].[NH2-].[NH2-].[NH2-]`: the growth inhibition was 27.9% in assay [6]; -27.1% in assay [1] (at 50.0 µM); 12.8% in assay [3] (at 50.0 µM); 24.2% in assay [4] (at 50.0 µM); 33.4% in assay [5] (at 50.0 µM).

As to `CCC1(O)C(=O)OCc2c1cc1n(c2=O)Cc2cc3cc(C)ccc3nc2-1` (stereo not drawn), the growth inhibition in assay [1] (setting [7]) is 36%; in assay [1] (setting [8]), 64%; in assay [1] (at 50.0 µM) it was 83.9% (active); in assay [2] (setting [7]) it was 31%; in assay [2] (setting [8]), -19%; in assay [2] (at 50.0 µM), 47.1%. The growth inhibition in assay [3] (setting [7]) was 17%; in assay [3] (setting [8]) it was -4%; in assay [3] (at 50.0 µM), 18.9%; in assay [4] (setting [7]) it was -1%; in assay [4] (setting [8]) it was -25%; in assay [4] (at 50.0 µM), 18.8%. For the same compound, the values for the growth inhibition in assay [5] (setting [7]), in assay [5] (setting [8]) and in assay [5] (at 50.0 µM) were 36%, 61% and 64.7%, respectively.

Regarding `O=c1ccc(N=Cc2ccc(N(CCCl)CCCl)cc2)ccc1O`, the growth inhibition in assay [1] (setting [7]) is 92% (active); in assay [1] (setting [8]), 97% (active); in assay [1] (at 50.0 µM), 65.4%; in assay [2] (setting [7]), 97% (active); in assay [2] (setting [8]) it was 98% (active); in assay [2] (at 50.0 µM), 92% (active). Besides, the growth inhibition was 52% in assay [3] (setting [7]); 89% (active) in assay [3] (setting [8]); 35.4% in assay [3] (at 50.0 µM); 95% (active) in assay [4] (setting [7]); 93% (active) in assay [4] (setting [8]); 93% (active) in assay [4] (at 50.0 µM). Besides, the growth inhibition was 98% (active) in assay [5] (setting [7]), 98% (active) in assay [5] (setting [8]) and 93.8% (active) in assay [5] (at 50.0 µM).
